Pf Dd2 growth = Plasmodium falciparum Dd2 growth inhibition; P. falciparum Dd2 growth, SYBR Green, 72 h; Potency, µM (top dose mostly 28.9 µM), for the others: top-dose activity, negative = inhibition, usual class: inhibitors; 120,000 compounds, 4.3% hits; AID 1347417; active = well fitted inhibition curve with a large enough effect;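 note: plate controls were DMSO vehicle for no effect and reference drug for full effect; nearly all actives have a fitted effect of over 65% in size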
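Readout: SYBR Green fluorescence, 485 nm excitation, 535 nm emission, after ~16 h lysis at 37C. Before that, Dd2-infected red cells (2.5% hematocrit) grew 72 h with compound, 29 uM top final concentration.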
An asterisk follows results filed as active; i = inactive; [ ] = another dose, or the depositor's remark. Shown is part of a subset that was picked to be rich in hits. Potency is the fitted concentration of half-maximal effect.

SMILES	Pf Dd2 growth
COc1ccc(CNC(=O)N2CC[C@@](O)(C3CCC3)[C@H](C)C2)cc1	-11.4%
COc1ccc(OC)c(S(=O)(=O)N2Cc3ccccc3CC2C(=O)Nc2ccc(Cl)cc2)c1 (configuration not stated)	i
COc1cccc(NC(=O)N[C@H]2CCN(C(=O)CSC)[C@@H]2C(=O)N[C@@H](CCCNC(=O)CSC)C(N)=O)c1	-15.8%
COc1ccc(NC(=O)c2cc(C3CC3)nc3c2c(C)nn3-c2ccccc2)cc1	6.0%
COCCc1noc(C2CCCCN2C(=O)CN2C(=O)OC(C)(C)C2=O)n1 (configuration not stated)	14.6%
CC(C)(C)CC(=O)Nc1nc2c(s1)C[C@@H]1[C@](C)(CO)[C@H](O)CC[C@@]1(C)[C@@H]2CC(=O)O	-21.5%[44.1 µM]
O=C(CCC1CCCN(CC2=Cc3cc(Cl)ccc3OC2)C1)Nc1ccccc1F (configuration not stated)	i
CCc1ccc(C2Sc3ccccc3NC3=C2C(=O)c2ccccc23)cc1 (configuration not stated)	2µM*
COc1ccc(NCc2cccn2-c2nnc(N3CCC(C)CC3)s2)c(OC)c1	11.2µM*
Cc1ccccc1CN1C(=O)c2ccccc2Sc2ccc(C(=O)N3CCCC3)cc21	-17.3%
N#Cc1cccc(NC(=S)N[C@H]2CO[C@H]3[C@@H]2OC[C@@H]3n2nnnc2Oc2ccccc2)c1	i
O=C(COc1ccccc1)N1CCc2c(n(Cc3cccnc3)n(CCc3ccccc3)c2=O)C1	4.1%
CC(C)Cc1cc(CC2(NCc3ccc(N(C)C)cc3)COC2)no1	-21.8%[44.1 µM]
O=C1Nc2ccc(-c3ccccc3F)cc2C(=O)N2C[C@@H](NS(=O)(=O)c3ccc(F)cc3)C[C@@H]12	i
COCCCN1C(=O)c2[nH]nc(-c3ccccc3O)c2C1c1ccc(OCc2ccccc2)cc1 (configuration not stated)	8.91µM*
Cc1ccc(CNC(=O)c2ccc3c(c2)N(C)C2CCCCCN2C3=O)cc1C (configuration not stated)	i
CCCS(=O)(=O)N1[C@H]2CC[C@@H]1c1cnc(C)nc1C2	-11.7%
CC1(C)[C@H]2CC[C@@H](CNC(=O)c3ccccc3)[C@@H]1C2	-12.5%[44.1 µM]
O=C(Nc1ccc([C@@H](O)[C@H]2COCC(=O)N2CCCc2ccccc2)cc1)c1cnccn1	12.6µM*
O[C@]1(c2ccccc2)CCN(Cc2ccncc2)C[C@H]1N1CCCC1	0.708µM*
O=C(N[C@@H]1CN(Cc2ccc(F)cc2F)C[C@H]1CO)c1ccccc1	10µM*
O=C1NC2(CCN(Cc3ccccc3)C2)COc2ccccc21 (configuration not stated)	10µM*
Cc1cccc(-n2ncc3c2CCCC3NC(=O)c2c(F)ccc(F)c2F)c1C (configuration not stated)	-14.6%
COc1ccc(CN2C(=O)[C@@H]3C[C@@H](O)CN3C3(CN(Cc4ccncc4)C3)C2=O)cc1	6.2%[44.1 µM]
Cc1ccc(CNC(=O)N2CCCC(CN3CCCC3)CC2)cc1 (configuration not stated)	4.47µM*
SMILES	Pf Dd2 growth
CCCCN1C(=O)CC[C@H]2CN(C(=O)c3ccccc3Cl)CC[C@H]21	-24.4%
Cc1cccc(OCCCCn2c(C3CC(=O)N(c4ccc(C)cc4C)C3)nc3ccccc32)c1 (configuration not stated)	11.2µM*
COc1cccc(CNC(=O)Cn2nc3n(c2=O)CCCC3)c1	9.1%
COC(=O)c1ccccc1NC(=O)Cc1noc2ccc(C)cc12	16.2%
O[C@]12CCNC[C@H]1CN(Cc1cccc(-c3ccccc3)c1)CC2	8.91µM*
O=C(Nc1cc(F)cc(F)c1)c1cnc(-c2ccc(F)cc2)nc1-c1ccncc1	10µM*
CCN(CC)C(=O)COC1CN(Cc2ccc(O)cc2)CC(=O)N(CCc2ccccc2)C1 (configuration not stated)	-25.4%
COc1ccccc1CN1CCCC(CN(CCN(C)C)C(=O)c2cc(C(C)C)no2)C1 (configuration not stated)	i
CN(CCN1CCCCCC1)C(=O)c1cc(COc2ccccc2)[nH]n1	7.94µM*
COc1ccc(C(=O)N2CCCC(c3nn(C)c(=O)n3-c3ccccc3)C2)cn1 (configuration not stated)	3.6%
O=C(NC[C@H]1OC[C@@H](NC2CCCC2)[C@@H]1O)c1ccccc1	i
Cc1c(/C=C(\C#N)C(=O)Nc2cccc(Cl)c2)c2ccccc2n1Cc1ccccc1Cl	3.16µM*
NCC(c1ccccc1)N1CCOCC1 (configuration not stated)	-26.1%[44.1 µM]
CCOC(=O)c1c(C)oc2nc(C)nc(NCCCN3CCN(c4cc(Cl)ccc4C)CC3)c12	-20.1%
CCc1ccc(CNC(=O)C2CCCN(c3nnc(C)c4c(C)n(-c5ccccc5)nc34)C2)cc1 (configuration not stated)	-29.0%
O=C(CCNc1c(-c2ccc(F)cc2)nc2cnccn12)NC1CCCC1	20.0%
O=C(N[C@@H]1CCN(Cc2ccc(-c3ccn[nH]3)o2)C[C@H]1O)c1cnccn1	-0.1%
FC(F)(F)c1ccc(CN2CCn3c(nnc3C3CCNCC3)C2)cc1	26.5%
CCc1cccc(C)c1NC(=O)C1CCN(S(=O)(=O)c2cc(Br)cc3c2N(C(C)=O)CC3)CC1	-25.5%
COc1cccc(NC(=O)C2CCCN(S(=O)(=O)c3cn(C)cn3)CCC(=O)NCC2)c1 (configuration not stated)	-2.9%
CN1CCCC2(C1)CN(Cc1cccnc1)c1ccc(C(=O)NCc3cccs3)cc12 (configuration not stated)	-7.6%[44.1 µM]
CC(C)c1ccc(NC(=O)Cn2c(=O)n(Cc3nc(-c4ccccc4)no3)c(=O)c3cc4c(cc32)OCO4)cc1	-7.7%
O=C(Cc1cccs1)N1CCC(c2noc(-c3cccnc3)n2)C1 (configuration not stated)	i[5.79 µM]
Cc1cnc(CC2CCN(C(=O)NC(C)C)C2)n1C1CC1 (configuration not stated)	-18.8%
Cc1ccc(-c2nc(-c3cccs3)c(-c3cccs3)[nH]2)cc1	-19.0%
SMILES	Pf Dd2 growth
Cc1noc(C)c1CCc1nc(C2CCOCC2)n[nH]1	-1.4%
CCOC(=O)c1c(C)oc2nc(C)nc(NCc3ccc(Cl)cc3)c12	i[5.79 µM]
O[C@H]1[C@H](NCC2CCCCC2)[C@H]2CO[C@H](O2)[C@@H]1N1CCC(Cc2ccccc2)CC1	1.41µM*
CC(=O)N1CCc2cc(Br)cc(S(=O)(=O)CCC(=O)N3CCN(c4cccc(C)c4C)CC3)c21	-24.4%
O=C(Cc1cccnc1)N1C[C@@H](COCC2CC2)[C@H](c2ccncc2)C1	27.5%
Cc1cccc(-c2nn3c(=O)cc(CN4CCN(C(=O)c5ccccc5Br)CC4)nc3s2)c1	-21.1%
CN1c2cc(C(=O)N3CCN(c4ccc(F)cc4)CC3)ccc2C(=O)N2CCCCCC21 (configuration not stated)	i
COc1ccc(C(=O)Nc2cc3c(cc2C(=O)c2ccccc2Cl)OCCO3)cc1	22.6%
Cc1cccc(CN2CC[C@@H]3OCC(=O)N(Cc4ccc(O)cc4)[C@H]3CC2)c1	-15.1%[44.1 µM]
CN(C)CCN1CCN(c2cc(C3CC(N)C3)nc(N)n2)CC1 (configuration not stated)	-9.7%
Cc1nn2c(c1-c1ccccc1[S+](C)(=O)[O-])N(Cc1ccc3[nH]ccc3c1)CCC2	-48.8%[44.1 µM]

Screens deposited in PubChem by National Center for Advancing Translational Sciences (NCATS).
